Source: PubChem BioAssay AID504452 (The Scripps Research Institute Molecular Screening Center, 2011)
Active and inactive are the calls of the source. Cut-off read from the data, not from the text of the source: active = activation above about 85%; inactive = the rest.

Target: Peroxisome proliferator-activated receptor gamma (Homo sapiens) (UniProt P37231)
Test: partial agonism at human PPARgamma receptor – cell-based, luciferase reporter, luminescence, primary screen (AID 504452);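 note: Cos-1 cells carrying PPARgamma and a response element luciferase reporter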
Conditions: cell-based PPARg luciferase reporter, at 5 µM, stronger effect = higher value; activation (% of full agonist control): measured here: relative to full agonist control

Sequence of Peroxisome proliferator-activated receptor gamma (Homo sapiens) (P37231 whole entry, looked up): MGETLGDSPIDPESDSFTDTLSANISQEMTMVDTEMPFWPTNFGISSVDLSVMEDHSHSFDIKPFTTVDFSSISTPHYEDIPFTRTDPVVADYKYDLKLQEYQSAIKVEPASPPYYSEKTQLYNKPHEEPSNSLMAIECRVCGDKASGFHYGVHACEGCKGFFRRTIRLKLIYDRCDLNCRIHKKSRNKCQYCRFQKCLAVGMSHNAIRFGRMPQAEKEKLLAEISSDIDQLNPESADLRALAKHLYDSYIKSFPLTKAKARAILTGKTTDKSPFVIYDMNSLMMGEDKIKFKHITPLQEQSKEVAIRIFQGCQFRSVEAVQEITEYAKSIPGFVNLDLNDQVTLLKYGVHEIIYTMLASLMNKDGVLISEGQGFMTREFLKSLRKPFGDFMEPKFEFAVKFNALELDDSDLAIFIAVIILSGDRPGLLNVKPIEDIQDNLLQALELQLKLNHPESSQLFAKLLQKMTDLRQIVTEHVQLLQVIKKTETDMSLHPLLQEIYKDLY

Q: What does the source list for `O=c1c([N+](=O)[O-])c(NCCN2CCCCCC2)c2ccccc2n1-c1ccccc1`?
A: activation (% of full agonist control): 15.8%; activation (% of partial agonist control): 34.9% (inactive)

Q: Which results are given for `Cc1ccc(C)c(/C(O)=C2/C(=O)C(=O)N(CCN3CCOCC3)C2c2ccc(C)o2)c1` (configuration not stated)?
A: activation (% of full agonist control): 9.22%; activation (% of partial agonist control): 20.4% (inactive)

Q: What does the source list for `COc1ccc(CNC(=O)Cn2c(=O)n(CCC(=O)N3CCCCC3)c(=O)c3sccc32)cc1`?
A: activation (% of full agonist control): 46.4%; activation (% of partial agonist control): 103% (active)

Q: How did the activation (% of full agonist control) turn out when `CCOC(=O)c1c(C)[nH]c(C(=O)Cn2c(=O)c3c(ncn3CC)n(Cc3ccccc3)c2=O)c1C` was run?
A: 29.8%

Q: And the activation (% of partial agonist control)?
A: 66% (inactive)

Q: Which activation (% of full agonist control) does the source give for `O=C(NCC(c1ccco1)N1CCc2ccccc2C1)c1cccc(F)c1` (configuration not stated) here?
A: 33.4%

Q: What about the activation (% of partial agonist control) of the same molecule?
A: 74% (inactive)

Q: How did the activation (% of full agonist control) turn out when `COc1ccc2c(c1)c(CCN1C(=O)c3ccccc3C1=O)cn2C(=O)c1ccco1` was run?
A: 27.3%

Q: What about the activation (% of partial agonist control) of the same molecule?
A: 60.4% (inactive)

Q: What does the source list for `COc1cc(CN2CCN(c3cccc(C)c3C)CC2)cc([N+](=O)[O-])c1O`?
A: activation (% of full agonist control): 33.7%; activation (% of partial agonist control): 74.7% (inactive)

Q: What does the source list for `Cc1ccc2nc(N3C(=O)C(O)=C(C(=O)c4ccco4)C3c3ccc(C)o3)sc2c1` (configuration not stated)?
A: activation (% of full agonist control): 56.8%; activation (% of partial agonist control): 126% (active)

Q: What does the source list for `O=C(NCCCn1ccnc1)C(=O)NCC(c1cccnc1)N1CCN(c2ccc(F)cc2)CC1` (configuration not stated)?
A: activation (% of full agonist control): 31.2%; activation (% of partial agonist control): 69% (inactive)

Q: For `O=C(Nc1ccccc1F)C(=O)c1cn(CC(=O)N2CCCCC2)c2ccccc12`, which activation (% of full agonist control) is on record?
A: 34.4%

Q: What about the activation (% of partial agonist control) of the same molecule?
A: 76.1% (inactive)

Q: How did the activation (% of full agonist control) turn out when `COc1cc2c(C(=O)N3CCN(c4ccccc4F)CC3)cn(C)c(=O)c2cc1OC` was run?
A: 24.1%

Q: What about the activation (% of partial agonist control) of the same molecule?
A: 53.4% (inactive)

Q: Which activation (% of full agonist control) does the source give for `O=C(Cn1c(=O)c(=O)n(Cc2ccccc2)c2ccc(Cl)cc21)Nc1cccc(F)c1` here?
A: 25.4%

Q: And the activation (% of partial agonist control)?
A: 56.2% (inactive)

Q: `CC(=O)N/C(=C\c1ccc2c(c1)OCO2)C(=O)NC(C(=O)O)c1ccccc1` (configuration not stated) was tested. Which activation (% of full agonist control) did it give?
A: 27.7%

Q: And the activation (% of partial agonist control)?
A: 61.4% (inactive)

Q: Which activation (% of full agonist control) does the source give for `O=C(c1cc(-c2ccco2)nc2ccccc12)N1CCCC(C(F)(F)F)C1` (configuration not stated) here?
A: 27.6%

Q: And the activation (% of partial agonist control)?
A: 61% (inactive)

Q: Which results are given for `O=C(O)CC1=C(Nc2ccccc2)C(=O)N(c2ccccc2)C1c1ccc(F)cc1` (configuration not stated)?
A: activation (% of full agonist control): 31%; activation (% of partial agonist control): 68.7% (inactive)

Q: Which activation (% of full agonist control) does the source give for `COc1cc(C2/C(=C(/O)c3ccccc3)C(=O)C(=O)N2c2ccccn2)ccc1O` (configuration not stated) here?
A: 26%

Q: And the activation (% of partial agonist control)?
A: 57.6% (inactive)
